Where “and” joins values, the source holds several entries; their conditions need not be identical. Identical values can stand only once. Among all 320,000 compounds or so, about 22,000 (6.9%) were called active. A call without a number means that no potency is given here. Another 27% or so got no clear call; they are omitted. Calls come from the whole dose curve; as a rule, active = well fitted inhibition curve with a large enough effect; inconclusive = small, poorly fitted or top-dose-only effect, or another doubt; inactive = no such curve, though single readings can be large or run the other way. Only a selection was taken, and actives are over-represented in it overall. More than one record can exist for a structure, and the calls need not agree.
Assay: Primary qHTS for delayed death inhibitors of the malarial parasite plastid, 96 hour incubation
Conditions: P. falciparum luciferase reporter growth; series mostly up to 28.7 µM
Summary of the method: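 Erythrocytes infected with luciferase-expressing P. falciparum were dispensed at 2% hematocrit and 0.05% parasitemia (final), then incubated with compounds 96 hours at 37 C in 5% CO2. Luminescence after detection reagent addition reported growth.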
Potency is the fitted concentration of half-maximal effect.

SMILES | Potency
N#Cc1ccccc1S(=O)(=O)N1CCN(Cc2c(O)ccc3ccccc23)CC1 | inactive
S=C(NCCCc1ccccc1)Nc1ccc(Br)cc1 | inactive
COc1ccc(CCNC(=O)c2nnc(CS(=O)(=O)c3ccccc3)o2)cc1OC | inactive
N#Cc1cccc(NC(=O)C2CCCN(C(=O)c3ccc(Cl)cc3)C2)c1 (stereo not given) | 9.28 µM (active)
O=C(C1CCC1)N1CCN(S(=O)(=O)c2ccc([N+](=O)[O-])cc2)CC1 | 10.4 µM (active)
CC1CCN(c2c(NCc3ccc(C(=O)NCc4ccccc4)cc3)c(=O)c2=O)CC1 | inactive
COc1ccccc1CNC(=O)C1CCN(C(=O)[C@@H]2Cc3ccccc3CN2)CC1 | inactive
O=C(CSc1nc2ccccc2c(=O)n1CCCO)NC1CC1 | inactive
Cc1ccc2cc(C#N)c(NCCNC(=S)NCCCN3CCOCC3)nc2c1 | inactive
Cc1ccc(-n2cnc3ncnc(-c4ccccc4)c32)cc1 | inactive
CC[C@@H](C)[C@H](NC(=O)CCc1c(C)c2cc3c4c(oc3c(C)c2oc1=O)CCCC4)C(=O)O | inactive
C=CCc1cccc(/C=N/NC(=O)COc2ccc(-n3cnnn3)cc2)c1O | inactive
CCCCCC1CC(COc2ccccc2)OC1=O (stereo not given) | inactive
Cc1nnc(NC(=O)/C=C/c2ccco2)s1 | inactive
Cc1ccsc1C(=O)NC1CCCCC1C (stereo not given) | inactive
CCc1nn(CCCC(=O)Nc2ccc(C)c(C)c2)c(=O)c2cc3occc3n12 | inactive
CCOC(=O)C(C)n1cnc2scc(-c3ccc(C)c(C)c3)c2c1=O (stereo not given) | inactive
Cc1ccc(N2C(=O)CC(N3CCSCC3)C2=O)c(C)c1 (stereo not given) | inactive
CC(=O)Nc1ccc(NC(=O)[C@@H](NC(=O)c2cccc(C)c2)C(C)C)cc1 | inactive
O=C(N/N=C/c1ccccn1)c1cccc(NC(=O)c2ccc(Cl)cc2)c1 | inactive
COc1ccc(C)cc1NC(=O)C(OC(=O)c1cccc(S(=O)(=O)N(C)c2ccccc2)c1)c1ccccc1 (stereo not given) | inactive
COc1ccccc1CNC(=O)COC(=O)c1sc(C)nc1C | inactive
COc1cc(/C=N/NC(=O)CNC(=O)c2ccncc2)ccc1OC(C)=O | inactive
NCC(O)c1ccc(O)cc1 (stereo not given) | inactive and 4.26 µM (active)
COc1cc(C)cc(CN2CCC(Cc3ccccc3)CC2)c1O | 1.17 µM (active)
O=C(O)c1cc([N+](=O)[O-])c(Nc2cccc3ccccc23)c([N+](=O)[O-])c1 | 3.29 µM (active)
CCOC(=O)c1ccc(NC(=O)CCn2c(=O)oc3ccccc32)cc1 | inactive
COc1ccccc1C(=O)NCCC(=O)NN1C(=O)NC2(CCCCC2)C1=O | inactive
COc1ccc(CCN(C(=O)COc2ccccc2)c2nc(-c3ccccc3)cs2)cc1OC | 11.7 µM (active)
COc1ccc(-c2nn(-c3ccccc3)cc2/C=C2/SC(=S)N(CCCC(=O)O)C2=O)c(C)c1 | inactive

From PubChem BioAssay AID504834 (National Center for Advancing Translational Sciences (NCATS), 2011)
